Screening results (PubChem)
Only a sample is shown.
aSyn UTR act: Activators via SNCA 5'UTR binding, MLPCN | alpha-synuclein 5'UTR reporter, activators screen | activity score, % (tested at 7.5 µM), hits read low | hit rate 7.1% among 300,000 | AID 1814, 2009; in the data active = activity score below about -60%
Active calls of the source: *; + = active, no number.

SMILES	aSyn UTR act
O=C(c1cc2ccccc2o1)N1CCCCCC1	-64.1*
COC(=O)C1C(=O)c2c([nH]c(C(=O)OC3CCCCCC3)c2C)CC1C (stereo not given)	-115.3*
COc1ccc(OC)c(NC(=O)c2cc(-c3c(C)cc(C)cc3O)n[nH]2)c1	-112.3*
CN(C)CCN(C(=O)c1cccs1)c1nc2cc3c(cc2s1)OCCO3	-105.7*
c1ccc(Nc2ccnc(Nc3ccccc3)n2)cc1	-100.4*
Cc1ccc(NC(=O)CCc2c(C)nn(-c3ccc(N4CCCCC4)nn3)c2C)cc1	-107.1*
O=C(Nc1ccc(F)c([N+](=O)[O-])c1)c1ccc2c(c1)OCCO2	-137.6*
Cc1nnc(SCc2cccc3ccccc23)s1	-89.8*
COc1ccc(NC(=S)Nc2ncccc2C)c(OC)c1	-92.5*
Cc1ccc(NC(=O)CSc2nccn2C)cc1F	-62.0*
Cc1ccc(NC(=S)/C(=C(\[O-])c2ccc(F)cc2)[n+]2ccccc2)cc1	-90.4*
O=C(Nc1ccccc1)c1ccc(-c2ccccc2Cl)o1	-178.1*
Cc1ccc2nc(SCC(=O)N3CCOCC3)[nH]c2c1	-89.3*
Cc1ccc(C(=O)N/N=C/C2=Cc3ccccc3OC2C)cc1 (stereo not given)	-70.9*
CN(C)c1ccc(/C=C/C=C2/SC(=S)N(c3ccccc3)C2=O)cc1	-76.0*
CCn1c(C)nc2c(C)[n+](CC(=O)c3ccc(Br)cc3)ccc21	-105.9*
Cc1cccc(-n2ncc3c(N)ncnc32)c1	-74.5*
O=C(N/N=C/c1cccc(F)c1)c1csc2c1CCCC2	-143.8*
Cc1c(C(=O)O)cccc1-c1ccc(/C=N/n2cnnc2)o1	-78.7*
Fc1c(F)c(F)c(N/N=C/c2c[nH]c3ccccc23)c(F)c1F	-103.1*
COc1ccc(-c2cc(C(=O)Nc3ccc(C(N)=O)cc3)c3ccccc3n2)cc1	-119.4*
CCCCN(C)S(=O)(=O)c1ccc(C(=O)Nc2nnc(-c3cccs3)o2)cc1	80.9
Oc1c(C(Nc2nc3ccccc3s2)c2ccco2)ccc2cccnc12 (stereo not given)	65.8
O=C(Cc1cccs1)Nc1nnc(-c2ccc(F)cc2)s1	-75.8*
COc1ccc2nc(-c3ccccc3)cc(OC)c2c1	-106.5*
SMILES	aSyn UTR act
Cc1ccc(Nc2cccccc2=O)cc1	-100.9*
CCN1CCc2c(sc(NC(=O)c3ccc4ccccc4c3)c2C(N)=O)C1	-193.8*
Cc1cc(C)n(C(=O)c2cc3sccc3[nH]2)n1	-82.0*
Cc1ccc(C(=O)Nc2ccc(C(=O)/C=C/c3cccs3)cc2)cc1	-200.6*
O=C(Nc1ncccc1O)c1ccc2c(c1)OCO2	-207.3*
COCCN=C1Sc2nc3cc(C)c(C)cc3cc2CN1Cc1cccs1	-77.5*
CC(=O)c1cc(NC(=O)c2ccc(C)cc2)c(=O)oc1C	-116.7*
Cc1cc(C(=O)CSc2nncs2)c(C)n1-c1ccc2c(c1)OCO2	-153.1*
COc1ccc(-c2nc3ccccc3o2)cc1OC	-82.4*
O=C(CSc1nnc(-c2ccccc2)o1)Nc1ccccc1F	73.7
Oc1c(CN2CCN(c3ccccn3)CC2)cc(Cl)c2cccnc12	92.4
O=C(CSc1ccc(-c2cccs2)nn1)c1cccs1	-68.4*
O=C(NC(=S)Nc1ccc(O)cc1)c1ccccc1Cl	-160.8*
Cc1cc(C)n(-c2nc3c(c(=O)[nH]c(=O)n3C)n2CC(O)COc2ccc(Cl)cc2Cl)n1 (stereo not given)	73.2
COc1ccc(C(=O)Nc2nc3cc4c(cc3s2)OCCO4)c(OC)c1	-63.3*
O=C(NC1=NCCS1)c1cccc(Br)c1	-74.7*
COC(=O)c1ccc(Sc2ccc(C)cc2)c(N)c1	-140.7*
Cc1c(N=c2c(=O)c3ccccc3c2=O)c(=O)n(-c2ccccc2)n1C	-140.1*
CCCn1cccc(C(=O)Nc2ccc(OC)cc2)c1=O	-82.3*
CCCN(CCC)CCNC(=O)c1cc2c(=O)n(CC)c3ccccc3c2s1	-173.7*
Cc1cnc(C(=O)Nc2ccc(F)c(F)c2)cn1	-132.9*
C=CCN(c1ccc(C(=O)NCCc2ccccc2)cc1)S(C)(=O)=O	-108.9*
COc1ccccc1OCCCCOc1ccccc1F	-70.5*
CN(C)/C=N/C(=S)Nc1ccc(Cl)cc1Cl	-107.5*
COc1cccc(-c2ccnc3[nH]n(-c4ccccc4)c(=O)c23)c1	-75.8*
SMILES	aSyn UTR act
Cc1ccc(/C=N/N=C/c2ccc(C)cc2)cc1	-110.1*
Cc1c([N+](=O)[O-])c(C(=O)Nc2ccc3c(c2)OCCO3)nn1C	-140.2*
COc1ccc(C(=O)/C=C/Nc2cc(C)on2)cc1	-93.6*
N=C1C(c2nc3ccccc3s2)=C(O)CN1Cc1ccccc1	-341.5*
CCCCOC(=O)c1ccc(-c2ccc(/C=N/NC(=S)NCC)o2)cc1	-88.9*
COc1ccnc(Oc2ccc(C)cc2)c1C#N	-80.5*
Cc1ccc(/C=C/c2nc3ccccc3c(=O)[nH]2)cc1	67.8
S=C1NC2=C(CCCC2=C2SCCS2)C(c2ccccc2)N1 (stereo not given)	-324.3*
O=[N+]([O-])c1cc(-c2ccc(/C=N/c3nc4ccccn4c3-c3ccco3)o2)ccc1Cl	-73.9*
C=CCN(C(=O)CSC1=NC(=O)CN1C(C)=O)c1nc(C)c(-c2ccccc2)s1	-118.0*
O=c1c(O)c(-c2cccs2)oc2ccc(Cl)cc12	-74.9*
O=C(NC1CCCCC1)C(=S)NCCc1ccccc1	-62.3*
O=c1c(Cl)c(O)c2cccc3c4ccccc4n1c23	-64.3*
O=C(Cn1cnc2ccccc2c1=O)c1ccc(Cl)cc1	-90.3*
Cc1ccc(CNc2ccc3c(c2)OCO3)cc1	-131.1*
CCOc1cc(CNc2ccc3c(c2)OCCO3)cc(Br)c1OCC	97.4
c1ccc(CSc2ccc(-c3cccs3)nn2)nc1	-102.3*
COc1ccccc1NC(=O)Cn1nnc(-c2ccccc2NC(=O)c2cc3ccccc3oc2=O)n1	-118.9*
CCOc1ccccc1-c1nc(-c2ccc(NC(=O)c3ccc(Br)o3)cc2)no1	-135.9*
COc1cccc(NC(=O)CSc2nnc(-c3cccc(OC(C)C)c3)n2N)c1	-73.2*
CC(=O)N1CCc2cc(N=NC3=C(O)CCCC3=O)ccc21	-100.2*
CC(=O)c1sc(NC(=O)c2cnc(Cl)c(Cl)c2)nc1C	-127.7*
COC(=O)c1ccc(S(=O)(=O)N2CCc3ccccc32)cc1	-95.5*
CCCCC(=O)Nc1ccc2c(c1)oc1ccccc12	-250.8*
CCOc1ccc(/C=N/N2C(C)CCCC2C)cc1 (stereo not given)	-77.4*
SMILES	aSyn UTR act
Cc1nc(NCc2ccco2)c2c(C)c(C)sc2n1	-176.5*
Cc1ccc(Nc2ncc3c(n2)CC(C)CC3=O)c(C)c1 (stereo not given)	-81.5*
O=C(CCl)Oc1ccc2occ(C(=O)c3cccs3)c2c1	-193.4*
CCN(CC)S(=O)(=O)c1ccc(N=Nc2cc(C)cc(Br)c2O)cc1	-75.9*
O=C(Nc1ccc(N2CCOCC2)nc1)c1cccs1	-104.1*
O=C(Nc1ccccc1)c1cccc(N2CCCC2=O)c1	-116.7*
Clc1cc(Cl)c2nc(N3CCOCC3)sc2c1	-156.3*
Cc1cc(=O)n2[nH]c(-c3ccc(F)cc3)cc2n1	-64.4*
COc1ccc(Nc2oc(COc3ccc(C)cc3)nc2C#N)cc1	67.9
O=C(Nc1ccc(Nc2ccccc2)cc1)c1ccc(Br)o1	-127.9*
Cc1cccnc1NC(=S)NC(=O)c1cccs1	-398.5*
COc1ccc2cc(C(=O)/C=C/c3cc(OC)c(OC)c(OC)c3)ccc2c1	-62.4*
Cc1c(C(=O)Nc2nonc2-c2ccc(F)cc2)oc2ccc(F)cc12	54.0
Cc1cccc(OCc2nc3ccccc3c(=O)n2N)c1	-71.4*
